Activity calls are given as the source filed them.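 The calls were made as follows, unless noted: active = compound raises insulin release from rat beta cells at 5 mM glucose, no numeric limit stated; inactive = the rest.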

Experiment [1] can be described thus: compounds altering Cy5-DNA-NS3h complex signal – biochemical, LOPAC1280, artefact control for HCV NS3 helicase inhibitor project (AID 687037; call rule not given here). The conditions noted are these: Cy5-DNA-NS3h complex fluorescence interference counterscreen. (In general: The purpose of a counterscreen is to sort out artefacts and off-target activity.)
Experiment [2] in a line: Wnt pathway potentiators raising nuclear beta-catenin – imaging, WNT3A-conditioned medium, mouse C2C12, NPC library, primary screen (AID 1117326; in the data active = nuclear beta-catenin stimulation mostly above about 4.2%, no sharp cut-off; inactive = mostly below about 10%). The conditions noted are these: stronger effect = higher value.
The nature of experiment [3]: stimulators of insulin release from INS-1E, primary screen, cell-based, 5 mM glucose, NPC library (AID 1117329). The conditions noted are these: rat INS-1E insulin secretion, at 10 µM, stronger effect = higher value.
Experiment [4] in a line: growth inhibition of GSK3B-pretreated HCT116 cells – cell-based, CellTiter-Glo, 0.2 to 20 µM (AID 1117336;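 active = compounds lowering colon cancer cell viability after pretreatment blocking the GSK3B kinase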). The conditions noted are these: HCT116 viability after GSK3B inhibitor, at 20 µM, stronger effect = higher value. (Cellular ATP, detected with luciferase, serves as a proxy for viable cell number.)
Experiment [5] in a line: inhibition of endothelial tube formation, primary screen, imaging, VEGF stimulated, CD31 staining, tube area, NPC library (AID 1117340;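 active = compound that reduces growth-factor-driven endothelial tube area in a mixed cell culture, no cutoff stated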). The conditions noted are these: VEGF-stimulated ADSC/ECFC co-culture, at 10 µM, stronger effect = higher value.
Experiment [6] is described as follows: GLP1 release stimulators, primary, NCI-H716, NPC library (AID 1117341;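 active = compound raises GLP1 secretion from the human gut endocrine cells, with no numeric limit stated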). The conditions noted are these: NCI-H716 cells, at 10 µM, stronger effect = higher value.
Experiment [7] in a line: HCT116 colon cancer cell growth inhibition, primary screen, CellTiter-Glo luminescence, NPC library (AID 1117342;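 active = compounds that lower survival of HCT116 colon cancer cells in the luminescence readout, no numeric limit stated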). The conditions noted are these: at 20 µM (top of the series).
Experiment [8] in a line: reduced SW480 viability measured with CellTiter-Glo, NPC library, primary (AID 1117343;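 active = compounds that lower viability of the colon cancer cells in the luminescence readout, with no numeric limit stated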). The conditions noted are these: CellTiter-Glo luminescence; at 20 µM (top of the series) unless noted.
A short description of experiment [9]: NPC library primary testing for decreased DLD-1 cell viability via CellTiter-Glo (AID 1117346;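 active = compounds that lower survival of DLD-1 colon cancer cells in the luminescence readout, no cutoff given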). The conditions noted are these: DLD-1 viability, CellTiter-Glo luminescence; at 20 µM (top of the series).
The target in experiment [10] is 6-phosphogluconate dehydrogenase, decarboxylating (Homo sapiens) (UniProt P52209). The experiment can be described thus: inhibition of human phosphogluconate dehydrogenase – biochemical, recombinant enzyme, NADPH absorbance, primary screen (AID 1159550;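 active = at least 20% inhibition of 6-phosphogluconate dehydrogenase activity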). The conditions noted are these: recombinant 6PGD, NADPH absorbance 341 nm; at 10 µM; stronger effect = higher value.
6-phosphogluconate dehydrogenase, decarboxylating (Homo sapiens), sequence (P52209 whole entry, looked up): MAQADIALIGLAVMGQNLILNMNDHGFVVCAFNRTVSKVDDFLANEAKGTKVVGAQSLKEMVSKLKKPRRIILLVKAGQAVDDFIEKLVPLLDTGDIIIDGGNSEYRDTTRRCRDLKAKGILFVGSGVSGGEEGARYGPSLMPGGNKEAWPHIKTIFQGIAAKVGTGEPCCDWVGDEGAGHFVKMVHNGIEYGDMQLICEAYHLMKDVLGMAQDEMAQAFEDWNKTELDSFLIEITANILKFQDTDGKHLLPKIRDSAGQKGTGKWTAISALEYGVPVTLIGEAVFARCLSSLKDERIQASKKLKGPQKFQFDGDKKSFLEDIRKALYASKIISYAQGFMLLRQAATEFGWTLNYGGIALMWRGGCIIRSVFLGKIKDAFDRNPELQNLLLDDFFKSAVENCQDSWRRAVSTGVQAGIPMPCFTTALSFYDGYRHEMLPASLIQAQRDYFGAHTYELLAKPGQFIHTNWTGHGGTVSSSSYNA
Experiment [11] is described as follows: EMT-state selective cytotoxicity in co-culture – imaging, PC-3E GFP, TEM4-18 mCherry, primary screen (AID 1345086;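 active = compounds killing one labelled cell type while sparing the other, by normalised counts and ratio limits, not self-fluorescent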;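 also: cells exposed to compound for 72 h before imaging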;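 as to red/green cell ratio (normalised): normalised mesenchymal count divided by normalised epithelial count so high means epithelial killing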). The conditions noted are these: PC-3E GFP / TEM4-18 mCherry co-culture, imaging cell counts, at 1 µM.
A short description of experiment [12]: viability loss with induced miR-34 in A549 – imaging, A549 dox-inducible miR-34, nuclei and caspase counts, primary screen (AID 1347080;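 active = compounds whose cell count with miR-34 switched on is under 0.7 times the count with it off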). The conditions noted are these: A549 miR-34 inducible, Hoechst nuclei count, 48 h.
Experiment [13] in a line: galactose survival enhancers in mitochondrial complex I cybrids – cell-based, galactose medium, ATP luminescence, primary screen (AID 1645843;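 active = z-score of at least 1.8 in each of two replicates, scored against plate mean and spread of sample wells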;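 also: positive z means more ATP and so rescue of galactose-driven cybrid death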). The conditions noted are these: complex I mutant cybrid cells, 72 h, stronger effect = higher value.
A short description of experiment [14]: compounds altering viability of human ES cells (AID 493140; call rule not given here;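 also: cells exposed to compounds for four days before counting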). The conditions noted are these: human embryonic stem cell survival screen; stronger effect = higher value.

With `CN(C)CCCO[C@@H]1[C@H]2OC(C)(C)O[C@H]2O[C@@H]1C(O)CO` (some centres not stated), the fluorescence ratio (interference) in [1] was 1 (inactive). Also, the nuclear beta-catenin stimulation in experiment [2] (at 10 µM) was -2% (inactive); in experiment [2] (stimulation, at 2 µM) it was -1%. The insulin secretion stimulation in [3] is 0.9% (inactive). The viability decrease in experiment [4] was 24.4% (inactive). Also, the tube area decrease in [5] is -18.7% (inactive). Further, the GLP1 secretion stimulation in [6] is 0.3% (inactive). Moreover, the inhibition of viability in experiment [7] is 55.2% (active). Further, the viability decrease (inhibition) is 13.2% (inactive) in [8] and 66.4% (active) in experiment [9].

Take `C[C@]12CCC(=O)C=C1CC[C@H]1[C@@H]3CC[C@](O)(C(=O)CO)[C@@]3(C)C[C@H](O)[C@@]12F`: the nuclear beta-catenin stimulation was -2.1% (inactive) in [2] (at 10 µM) and -2.1% in experiment [2] (stimulation, at 2 µM). Moreover, the insulin secretion stimulation in experiment [3] is 0.3% (inactive). Moreover, the viability decrease in experiment [4] was -81.6% (inactive). Moreover, the tube area decrease in experiment [5] is 10.3% (inactive). Further, the GLP1 secretion stimulation in experiment [6] was 0.3% (inactive). Further, in [7], the inhibition of viability is -8.17% (inactive). In addition, the results for the viability decrease (inhibition) in experiment [8] and in [9] were -20% (inactive) and -2% (inactive), respectively.

As for `CO[C@H]1O[C@@H]2O[C@@]3(C)CC[C@H]4[C@H](C)CC[C@@H]([C@@H]1C)[C@@]24OO3`, the nuclear beta-catenin stimulation in experiment [2] (at 10 µM) is 1.9% (inactive); in experiment [2] (stimulation, at 2 µM), 11.7%. Moreover, the insulin secretion stimulation in [3] was -0.85% (inactive). The viability decrease in experiment [4] is 33.2% (inactive). The GLP1 secretion stimulation in [6] was 2% (inactive). Also, the inhibition of viability in [7] is -3% (inactive). Further, the viability decrease (inhibition) in [8] was 2.9% (inactive); in experiment [9], 7.2% (inactive).

With `CCCCCCCCCCCCCCCCCC[N+](C)(C)CCC[Si](OC)(OC)OC`, the nuclear beta-catenin stimulation was -0.6% (inactive) in experiment [2] (at 10 µM) and -0.8% in experiment [2] (stimulation, at 2 µM). Moreover, the insulin secretion stimulation in experiment [3] was -0.25% (inactive). Besides, the viability decrease in experiment [4] is 14.4% (inactive). The GLP1 secretion stimulation in experiment [6] is -3.1% (inactive). The inhibition of viability in experiment [7] was 12.9% (inactive). Moreover, the viability decrease (inhibition) was -2.9% (inactive) in experiment [8] and 1.7% (inactive) in [9].

One may read the inhibition as the drop in the measured response relative to a control, in per cent. Turning to `CCCn1cnc2c1c(=O)n(CCCCC(C)=O)c(=O)n2C`, in experiment [1], the fluorescence ratio (interference) is 1 (inactive). Further, the nuclear beta-catenin stimulation was 6.6% (inactive) in experiment [2] (at 10 µM) and -0.2% in [2] (stimulation, at 2 µM). Moreover, the insulin secretion stimulation in experiment [3] is -1.25% (inactive). Besides, the viability decrease in experiment [4] was 14.1% (inactive). Also, the GLP1 secretion stimulation in experiment [6] was -4.5% (inactive). The inhibition of viability in experiment [7] is 20.6% (inactive). Also, the viability decrease (inhibition) in experiment [8] is -2.8% (inactive); in experiment [9], 19.6% (inactive). Further, the inhibition in experiment [10] was -7.06% (inactive). The red/green cell ratio (normalised) in [11] (actives lie on both sides, counts scaled to control wells, 1 = unselective) was 0.84 (inactive). Besides, the normalised cell number in experiment [11] (measured here: epithelial PC-3E GFP cell survival) was 1.14; in experiment [11] (measured here: mesenchymal TEM4-18 mCherry cell survival), 0.96. The fold change is 1.02 (inactive) in experiment [12] (stronger effect = lower value, cell number ratio, induced over uninduced) and 0.994 in experiment [12] (measured here: relative caspase fold change +Dox/-Dox). Also, the cell count in experiment [12] (measured here: total cells with miR-34 induction, stronger effect = lower value) is 10000; in experiment [12] (measured here: total cells without miR-34 induction), 9790. The z-score in experiment [13] is 0.675 (inactive).

Regarding `C[S+](CC[C@H](N)C(=O)O)C[C@H]1O[C@@H](n2cnc3c(N)ncnc32)[C@H](O)[C@H]1O` (some centres not stated), the nuclear beta-catenin stimulation in experiment [2] (at 10 µM) was 0.8% (inactive); in experiment [2] (stimulation, at 2 µM), 1.9%. For the same compound, in experiment [3], the insulin secretion stimulation was 1.55% (inactive). Further, the GLP1 secretion stimulation in experiment [6] is -0.4% (inactive).

As to `C[C@@H]1CCC[C@H](C)N1`, the survival in experiment [14] is 4.42 (inactive). Also, the nuclear beta-catenin stimulation was 1.3% (inactive) in experiment [2] (at 10 µM) and 1% in experiment [2] (stimulation, at 2 µM). For the same compound, the insulin secretion stimulation in experiment [3] was -1.2% (inactive). Also, in experiment [4], the viability decrease is -2.8% (inactive). For the same compound, the tube area decrease in experiment [5] is 3.6% (inactive). In [6], the GLP1 secretion stimulation was 0.5% (inactive). For the same compound, the inhibition of viability in experiment [7] was -4.9% (inactive). For the same compound, the results for the viability decrease (inhibition) in [8] and in [9] were 6.2% (inactive) and 2.2% (inactive), respectively.

The values above are taken from PubChem BioAssay.
